Experimental data as given in PubChem BioAssay (EPA / NIEHS).
Activity calls are given as the source filed them. Rule for the calls: active = hit-call score of the fitted dose curve at least 0.9, where 1 is the maximum; inactive = score below 0.9.

Tests used:
[1] = ATG_CRE_CIS: Attagene CIS-FACTORIAL HepG2 Assay for human cAMP Responsive Element (CRE) binding protein 3 (AID 2282926); conditions: HepG2 CRE cis-reporter, Attagene multiplexed mRNA; actives raise or lower the signal
Procedure, shortened: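 Transfected HepG2 were treated for 24 hours, then RNA was extracted and reporter cDNA amplified with sequence-specific primers. Labelled fragments were separated by capillary electrophoresis, and the CRE signal was fitted bidirectionally with DMSO as baseline.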

[2] = target: CCAAT/enhancer-binding protein beta (Homo sapiens) (UniProt P17676); assay: ATG_C_EBP_CIS: Attagene CIS-FACTORIAL HepG2 Assay for human CCAAT/Enhancer Binding Protein (C/EBP) beta (AID 2282927); conditions: HepG2 Attagene cis-factorial transcription factor reporter; actives raise or lower the signal
Procedure, shortened: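 RT-PCR/capillary electrophoresis fluorescence of reporter mRNA, 24 h post-dose, in HepG2 cells carrying transfected cis-promoter reporter units. Bidirectional curve fitting against DMSO baseline captures gain or loss of signal.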

[3] = ATG_CMV_CIS: Attagene CIS-FACTORIAL HepG2 Assay for human CMV (Internal Marker) (AID 2282928); conditions: HepG2 CMV promoter reporter, transcription factor profiling; actives raise or lower the signal;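 note: endpoint acts as a background internal control marker rather than a target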
Procedure, shortened: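 CMV internal-marker background readout in transiently transfected HepG2 cells bearing cis-regulated reporter units. Reporter mRNA is measured 24 h after dosing by RT-PCR and capillary electrophoresis, with bidirectional fitting against DMSO.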

[4] = ATG_DR4_LXR_CIS: Attagene CIS-FACTORIAL HepG2 Assay for human Liver X Receptor (LXR), DR4 submotif (AID 2282929); conditions: HepG2 Attagene DR4 cis-reporter, mRNA transcription; actives raise or lower the signal
Procedure, shortened: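 Transiently transfected HepG2 liver cells; cis-regulated reporters; 24 h dosing. RT-PCR plus CE read-out of reporter mRNA. DMSO baseline, bidirectional curve fitting.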

[5] = target: Aryl hydrocarbon receptor (Homo sapiens) (UniProt P35869); assay: ATG_Ahr_CIS: Attagene CIS-FACTORIAL HepG2 Assay for human Aryl Hydrocarbon Receptor (Ahr) (AID 2282930); conditions: HepG2 AhR cis-factorial reporter transcription; actives raise or lower the signal
Procedure, shortened: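 HepG2 cells transiently transfected with cis-element-driven multiplexed reporter transcription units; endogenous transcription factor activity measured as reporter mRNA 24 h after dosing. RT-PCR, 6-FAM labelling, HpaI digestion, capillary electrophoresis; bidirectional fitting versus DMSO baseline.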

[6] = ATG_AP_1_CIS: Attagene CIS-FACTORIAL HepG2 Assay for human Activator Protein 1 (AP-1) (AID 2282931); conditions: HepG2 Attagene cis-factorial AP-1 reporter mRNA; actives raise or lower the signal
Procedure, shortened: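 We transfected HepG2 cells transiently with a set of cis-regulated reporter transcription units, dosed them for 24 h, and quantified reporter mRNA via RT-PCR and capillary electrophoresis, scoring gain or loss of signal relative to DMSO.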

[7] = ATG_AP_2_CIS: Attagene CIS-FACTORIAL HepG2 Assay for human Activator Protein 2 (AP-2) (AID 2282932); conditions: HepG2 AP-2 cis-reporter, Attagene transcription factor profiling; actives raise or lower the signal
Procedure, shortened: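 HepG2 cells were transiently transfected with multiple cis-promoter reporter transcription units and dosed for 24 h. Reporter mRNA was measured by RT-PCR with capillary electrophoresis fluorescence; bidirectional fits relative to DMSO baseline.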

[8] = ATG_BRE_CIS: Attagene CIS-FACTORIAL HepG2 Assay for human Bone Morphogenetic Protein (BMP) Response Element (BRE) (AID 2282933); conditions: HepG2 BMP response element reporter, Attagene transcription factor profiling; actives raise or lower the signal
Procedure, shortened: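 HepG2 cells transiently transfected with multiplexed cis-element reporter units were dosed with chemical for 24 h. Reporter mRNA was measured by RT-PCR with fluorescent labelling, HpaI digestion and capillary electrophoresis; bidirectional fitting relative to DMSO.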

[9] = target: Retinoic acid receptor alpha (Homo sapiens) (UniProt P10276); assay: ATG_DR5_RAR_CIS: Attagene CIS-FACTORIAL HepG2 Assay for human Retinoic Acid Receptor Alpha (RARE), DR5 submotif (AID 2282934); conditions: HepG2 Attagene cis-factorial RARE DR5 reporter, mRNA; actives raise or lower the signal
Procedure, shortened: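 HepG2 cells transiently transfected with multiplexed reporter units under cis (DR5 RARE) promoters, so endogenous transcription factor activity is measured. After 24 h compound exposure, reporter mRNA is quantified by RT-PCR with fluorescent labelling and capillary electrophoresis; bidirectional fitting versus DMSO.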

[10] = target: Transcription factor E2F1 (Homo sapiens) (UniProt Q01094); assay: ATG_E2F_CIS: Attagene CIS-FACTORIAL HepG2 Assay for human E2F Transcription Factor 1 (AID 2282935); conditions: HepG2 Attagene cis-reporter, E2F reporter RNA transcripts; actives raise or lower the signal
Procedure, shortened: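 HepG2 cells transiently transfected with multiplexed cis-element reporter units, dosed for 24 h. Reporter mRNA measured by RT-PCR, 6-FAM primer-extension labeling, HpaI digestion and capillary electrophoresis; bidirectional fit versus DMSO baseline.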

[11] = ATG_E_Box_CIS: Attagene CIS-FACTORIAL HepG2 Assay for human Enhancer Box (E-box) (AID 2282936); conditions: HepG2 E-box cis-reporter transcription, actives raise or lower the signal
Procedure, shortened: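 HepG2 cells transiently transfected with multiplexed cis-element reporter units sensing endogenous transcription factor activity; 24 h compound exposure. Reporter mRNA measured by RT-PCR, 6-FAM primer extension, HpaI digestion and capillary electrophoresis; bidirectional fit versus DMSO.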

[12] = ATG_EGR_CIS: Attagene CIS-FACTORIAL HepG2 Assay for human Early Growth Response 1 (EGR1) (AID 2282938); conditions: HepG2 Attagene CIS-FACTORIAL EGR reporter mRNA; actives raise or lower the signal
Procedure, shortened: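 Multiplexed cis-reporter system in human hepatoma HepG2 cells, transiently transfected. Cells are dosed for 24 h; reporter transcripts are amplified, fluorescently tagged and sized by capillary electrophoresis, with DMSO as negative control.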

[13] = ATG_M_19_CIS: Attagene CIS-FACTORIAL HepG2 Assay for M19 Transcription Factor (Internal Marker) (AID 2282939); conditions: HepG2 Attagene CIS-FACTORIAL M19 internal marker reporter; actives raise or lower the signal
Procedure, shortened: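 HepG2 cells transiently transfected with cis-regulated multiple reporter transcription units were dosed for 24 h; reporter mRNA was quantified by RT-PCR, 6-FAM primer-extension labelling, HpaI digestion and capillary electrophoresis, with bidirectional fitting against DMSO baseline.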

[14] = ATG_Ets_CIS: Attagene CIS-FACTORIAL HepG2 Assay for human Erythroblast Transformation Specific (ETS) (AID 2282941); conditions: HepG2 ETS cis-reporter transcription, actives raise or lower the signal
Procedure, shortened: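 HepG2 cells transfected with multiple cis-regulated reporter units measuring endogenous ETS-driven transcription, 24 h after dosing. Reporter mRNA quantified by RT-PCR with capillary electrophoresis; bidirectional fit relative to DMSO.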

[15] = target: Hepatocyte nuclear factor 3-beta (Homo sapiens) (UniProt Q9Y261); assay: ATG_FoxA2_CIS: Attagene CIS-FACTORIAL HepG2 Assay for human Forkhead box A2 (FOXA2) (AID 2282942); conditions: HepG2 cis-reporter transcription factor activity, 24 h; actives raise or lower the signal
Procedure, shortened: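 Multiplexed cis-element reporter assay in transiently transfected HepG2. Twenty-four hours post-dosing, RNA was reverse-transcribed, amplified, FAM-labelled, HpaI-digested and separated by CE. Activity gain or loss relative to DMSO.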

[16] = ATG_GATA_CIS: Attagene CIS-FACTORIAL HepG2 Assay for human GATA Binding Protein (AID 2282944); conditions: HepG2 GATA cis-element reporter, Attagene multiplex mRNA; actives raise or lower the signal
Procedure, shortened: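 HepG2 cells transiently transfected with multiplexed cis-element reporter units reflecting endogenous transcription factor activity; reporter mRNA measured after 24 h dosing by RT-PCR, 6-FAM labeling, HpaI digestion and capillary electrophoresis. Bidirectional fitting versus DMSO baseline.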

[17] = ATG_GLI_CIS: Attagene CIS-FACTORIAL HepG2 Assay for human Zinc Finger Protein GLI1 (AID 2282945); conditions: HepG2, Attagene cis-factorial reporter mRNA, GLI element; actives raise or lower the signal
Procedure, shortened: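 HepG2 cells transiently transfected with cis-promoter multiplexed reporter units report endogenous transcription factor activity. After 24 h chemical exposure, reporter mRNA was quantified by RT-PCR, 6-FAM labelling, HpaI digestion and capillary electrophoresis, with bidirectional fitting against DMSO.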

[18] = target: Bile acid receptor (Homo sapiens) (UniProt Q96RI1); assay: ATG_IR1_CIS: Attagene CIS-FACTORIAL HepG2 Assay for human Nuclear Receptor Subfamily 1 Group H Member 4 (NR1H4), IR1 submotif (AID 2282946); conditions: IR1 reporter transcription, actives raise or lower the signal
Procedure, shortened: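 Transient MRTU transfection, HepG2; 24 h dosing; RNA → RT-PCR → 6-FAM primer extension → HpaI digest → capillary electrophoresis fluorescence. Gain/loss of signal fitted relative to DMSO.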

[19] = ATG_FoxO_CIS: Attagene CIS-FACTORIAL HepG2 Assay for human Forkhead box O (FoxO) (AID 2282943); conditions: HepG2 Attagene cis-reporter, FoxO element, mRNA; actives raise or lower the signal
Procedure, shortened: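 HepG2 cells transiently transfected with cis-promoter-driven multiple reporter transcription units; 24 h after chemical dosing, reporter mRNA quantified by RT-PCR, fluorescent primer extension, HpaI digestion and capillary electrophoresis. Bidirectional fitting versus DMSO baseline.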

[20] = ATG_M_61_CIS: Attagene CIS-FACTORIAL HepG2 Assay for M61 Transcription Factor (Internal Marker) (AID 2282937); conditions: HepG2 Attagene CIS-FACTORIAL M61 internal marker reporter; actives raise or lower the signal
Procedure, shortened: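 Multiplexed reporter mRNA assay, HepG2 human hepatoma cells, 24 h treatment. Signal: FAM-labelled, HpaI-digested RT-PCR fragments by CE. Fit: bidirectional, baseline DMSO.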

Measured: outcome

Chain of Aryl hydrocarbon receptor (Homo sapiens) (P35869 whole entry, looked up): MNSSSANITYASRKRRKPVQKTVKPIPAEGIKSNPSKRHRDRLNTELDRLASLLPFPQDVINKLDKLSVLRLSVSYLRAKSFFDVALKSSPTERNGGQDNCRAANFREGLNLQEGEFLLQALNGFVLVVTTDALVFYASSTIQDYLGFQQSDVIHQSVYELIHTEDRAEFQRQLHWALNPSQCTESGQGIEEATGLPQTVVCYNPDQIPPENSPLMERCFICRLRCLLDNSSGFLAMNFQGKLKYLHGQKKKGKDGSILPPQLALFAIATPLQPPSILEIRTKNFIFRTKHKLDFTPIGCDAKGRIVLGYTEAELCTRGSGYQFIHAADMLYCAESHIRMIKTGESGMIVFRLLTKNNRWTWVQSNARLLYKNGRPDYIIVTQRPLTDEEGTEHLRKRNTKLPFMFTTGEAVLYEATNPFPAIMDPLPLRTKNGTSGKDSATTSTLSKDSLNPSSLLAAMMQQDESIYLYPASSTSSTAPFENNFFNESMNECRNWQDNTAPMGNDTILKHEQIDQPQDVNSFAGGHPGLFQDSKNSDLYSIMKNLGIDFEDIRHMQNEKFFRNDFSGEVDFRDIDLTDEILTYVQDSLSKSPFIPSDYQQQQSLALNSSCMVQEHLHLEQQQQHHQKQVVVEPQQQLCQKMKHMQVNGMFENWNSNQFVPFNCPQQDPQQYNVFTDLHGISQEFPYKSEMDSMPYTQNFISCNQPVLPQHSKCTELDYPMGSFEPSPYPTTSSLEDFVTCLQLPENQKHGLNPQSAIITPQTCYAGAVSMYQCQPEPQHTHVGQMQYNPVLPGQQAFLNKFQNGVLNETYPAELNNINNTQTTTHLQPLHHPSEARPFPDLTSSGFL
Chain of Bile acid receptor (Homo sapiens) (Q96RI1 whole entry, looked up): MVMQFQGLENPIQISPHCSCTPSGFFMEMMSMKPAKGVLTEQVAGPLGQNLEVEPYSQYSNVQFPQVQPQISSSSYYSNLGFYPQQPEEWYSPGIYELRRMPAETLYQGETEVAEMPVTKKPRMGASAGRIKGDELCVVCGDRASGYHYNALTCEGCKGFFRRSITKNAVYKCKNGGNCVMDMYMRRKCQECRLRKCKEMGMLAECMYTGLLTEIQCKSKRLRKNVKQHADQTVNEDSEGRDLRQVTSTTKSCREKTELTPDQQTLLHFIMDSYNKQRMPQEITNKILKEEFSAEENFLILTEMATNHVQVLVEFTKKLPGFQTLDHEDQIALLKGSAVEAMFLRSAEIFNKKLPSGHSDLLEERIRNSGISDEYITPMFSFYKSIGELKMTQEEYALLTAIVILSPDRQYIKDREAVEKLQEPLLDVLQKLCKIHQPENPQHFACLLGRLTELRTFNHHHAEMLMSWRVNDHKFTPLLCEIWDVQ
Chain of Retinoic acid receptor alpha (Homo sapiens) (P10276 whole entry, looked up): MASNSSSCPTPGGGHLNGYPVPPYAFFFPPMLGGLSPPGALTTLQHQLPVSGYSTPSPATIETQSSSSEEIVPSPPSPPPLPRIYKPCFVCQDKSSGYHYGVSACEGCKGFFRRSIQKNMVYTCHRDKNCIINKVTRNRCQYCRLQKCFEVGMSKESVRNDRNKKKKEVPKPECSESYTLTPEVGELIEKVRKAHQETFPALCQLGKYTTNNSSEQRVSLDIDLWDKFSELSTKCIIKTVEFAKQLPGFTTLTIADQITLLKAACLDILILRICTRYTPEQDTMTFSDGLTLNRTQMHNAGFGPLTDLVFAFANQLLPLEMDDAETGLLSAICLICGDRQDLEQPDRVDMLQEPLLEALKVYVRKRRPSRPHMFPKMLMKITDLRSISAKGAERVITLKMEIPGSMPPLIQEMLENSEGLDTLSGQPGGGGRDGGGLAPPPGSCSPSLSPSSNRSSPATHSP
Chain of Transcription factor E2F1 (Homo sapiens) (Q01094 whole entry, looked up): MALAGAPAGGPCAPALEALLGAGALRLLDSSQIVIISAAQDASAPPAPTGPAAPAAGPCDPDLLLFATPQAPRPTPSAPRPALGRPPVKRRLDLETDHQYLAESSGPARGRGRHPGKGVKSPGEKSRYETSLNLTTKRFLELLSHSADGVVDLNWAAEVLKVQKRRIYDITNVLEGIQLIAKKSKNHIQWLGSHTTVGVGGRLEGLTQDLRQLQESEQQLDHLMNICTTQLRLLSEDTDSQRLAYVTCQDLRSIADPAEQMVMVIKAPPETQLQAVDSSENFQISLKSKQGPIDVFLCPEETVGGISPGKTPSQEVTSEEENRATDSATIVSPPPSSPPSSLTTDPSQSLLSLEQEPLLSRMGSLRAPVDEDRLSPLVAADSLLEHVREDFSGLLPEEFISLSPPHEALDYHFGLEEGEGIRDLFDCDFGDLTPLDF
Chain of CCAAT/enhancer-binding protein beta (Homo sapiens) (P17676 whole entry, looked up): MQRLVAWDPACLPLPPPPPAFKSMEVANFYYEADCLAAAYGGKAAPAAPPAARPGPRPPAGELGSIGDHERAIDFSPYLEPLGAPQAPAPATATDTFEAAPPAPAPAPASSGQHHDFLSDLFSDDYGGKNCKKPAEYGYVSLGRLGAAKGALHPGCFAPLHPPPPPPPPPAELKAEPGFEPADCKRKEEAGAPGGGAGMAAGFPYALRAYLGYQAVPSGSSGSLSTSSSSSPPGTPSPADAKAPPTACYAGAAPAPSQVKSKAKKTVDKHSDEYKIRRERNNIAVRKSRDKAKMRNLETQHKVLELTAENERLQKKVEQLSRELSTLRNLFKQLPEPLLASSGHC
Chain of Hepatocyte nuclear factor 3-beta (Homo sapiens) (Q9Y261 whole entry, looked up): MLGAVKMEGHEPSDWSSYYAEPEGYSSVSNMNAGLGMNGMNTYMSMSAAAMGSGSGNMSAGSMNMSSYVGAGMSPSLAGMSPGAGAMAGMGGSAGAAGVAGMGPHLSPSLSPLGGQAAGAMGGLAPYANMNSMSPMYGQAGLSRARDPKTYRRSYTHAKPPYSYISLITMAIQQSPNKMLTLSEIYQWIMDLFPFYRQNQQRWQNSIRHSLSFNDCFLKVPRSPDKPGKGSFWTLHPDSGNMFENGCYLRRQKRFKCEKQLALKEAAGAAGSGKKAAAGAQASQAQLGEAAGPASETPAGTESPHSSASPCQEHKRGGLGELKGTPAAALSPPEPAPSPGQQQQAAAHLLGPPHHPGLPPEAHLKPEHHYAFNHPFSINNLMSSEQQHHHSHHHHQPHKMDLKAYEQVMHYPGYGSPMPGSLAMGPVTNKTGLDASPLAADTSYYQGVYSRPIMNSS

CC(C)=CCCC(C)CCOC=O (centres undefined)
not listed: [19] | [20]
inactive: all other assays above

C=CC(C)(O)CCC=C(C)C (centres undefined)
not listed: [20]
inactive: all other assays above

Cc1ccc(S(N)(=O)=O)cc1
not listed: [20]
inactive: all other assays above

C=CCOC(=O)CCCCCC
not listed: [11] | [18]
inactive: all other assays above
